Our source for the inhibition values is PubChem BioAssay AID504441 (Broad Institute, 2011).

The inhibition is the change of the read-out against control, counted positive when it falls.

Among all 310,000 compounds or so, about 1,300 (0.42%) were called active. No stated cut-off is given here; in the data, active means inhibition above about 50%; inactive means the rest. Only a selection was taken, and actives are over-represented in it overall.

The test has as its target Dual specificity tyrosine-phosphorylation-regulated kinase 1A (Rattus norvegicus) (UniProt Q63470). The experiment in a line: inhibition of Dyrk1A kinase activity – biochemical, single point, plate reader, primary screen (AID 504441).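 Further: plate controls were vehicle with enzyme for no effect and no enzyme for full effect.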 The note with it: ADP-Glo luminescence, NFATc1 peptide, at 12.5 µM, hits give high values. Background: ADP-Glo first removes unused ATP, then detects ADP through luciferase.
As for `COc1ccc2oc(C(=O)NCc3ccco3)c(C)c2c1`, the inhibition was 19.2% (inactive). As for `COc1ccc(CNCCCNCc2ccc(OC)c(OC)c2)cc1OC`, the inhibition was -3.55% (inactive).

On to `COc1ccccc1C(=O)c1ccccc1C(=O)c1ccccc1`, for which the inhibition is 1.1% (inactive). In the case of `COc1cc(C2c3cc4c(cc3C(O)C3COC(=O)C23)OCO4)cc(OC)c1OC` (centres undefined), the inhibition was 0.167% (inactive).

Turning to `CCCN(C(=O)COC(=O)CNS(=O)(=O)c1ccc(NC(C)=O)cc1)C1CCS(=O)(=O)C1` (centres undefined), the inhibition was 7.58% (inactive). With `CCN1C[C@@H]2[C@@H]3C(=O)N(Cc4ccccc4)C(=O)[C@@H]3[C@](C)(C1=O)N2C(=O)c1ccc(C(C)(C)C)cc1`, the inhibition is -5.8% (inactive). In the case of `COc1ccc2nc(N3C(=O)C(O)=C(C(=O)c4ccco4)C3c3ccco3)sc2c1` (centres undefined) it was 7.88% (inactive).

Turning to `COc1ccc(S(=O)(=O)N2CCc3ccccc32)cc1C(=O)Nc1cc(S(C)(=O)=O)ccc1Cl`, the inhibition was -1.51% (inactive).

As for `NNC(=O)c1nnn(-c2nonc2N)c1CN1CCCC1`, the inhibition is 15.1% (inactive).

Take `O=C(NCc1ccco1)c1sc2cccc(F)c2c1Cl`: the inhibition was 1.99% (inactive). As for `CC(C)c1cc(N=O)cc(C(C)C)c1O`, the inhibition is 7.15% (inactive). Turning to `Cc1cc(/C=N/Nc2ccc([N+](=O)[O-])cn2)c(C)n1-c1cccc(C(=O)O)c1`, the inhibition is 50.2% (active). On to `Oc1ccc(-c2csc(Nc3cccnc3)n2)cc1`, for which the inhibition is 53.9% (active).

As to `COc1ccc(/C=C2/CCCc3ccccc3C2=O)cc1`, the inhibition is 11.6% (inactive).

`CC(=O)Oc1cccc(C(=O)Nc2ccccc2NC(=O)c2cccc(OC(C)=O)c2)c1`: the inhibition is -0.37% (inactive).

Take `OCC(O)C1OCOC(C(O)CO)C1O` (centres undefined): the inhibition was -1.78% (inactive). In the case of `COc1ccc(S(=O)(=O)N(C)C[C@@H]2Oc3ccc(NC(=O)Nc4c(C)noc4C)cc3C(=O)N([C@H](C)CO)C[C@@H]2C)cc1` it was 1.82% (inactive). As for `CC(=O)Oc1ccc2c(c1)C(=O)c1ccccc1C2=O`, the figure is 53.6% (active); as for `O=[N+]([O-])c1ccc(NS(=O)(=O)c2ccccc2)c(Cl)c1`, -7.67% (inactive); as for `O=[N+]([O-])c1ccc(COc2ccccc2CN2CCOCC2)cc1`, 4.81% (inactive). For `CN(CCc1ccccc1)C(=O)c1cccc(NC(=O)Cc2cccc(NC(=O)C3CCCN(C(=O)C4CCC4)C3)c2)c1` (centres undefined), the inhibition is -0.693% (inactive). As to `COc1ccc2[nH]c(C)c(CCN(Cc3cccs3)C(=S)Nc3ccccc3OC)c2c1`, the inhibition was 57.4% (active). For the compound `COc1cc(O)c2c(=O)c3c(O)c(O)ccc3oc2c1OC`, the inhibition is 50.1% (active).

For `O=C(NN=Cc1ccccc1O)NN=Cc1ccccc1O`, the inhibition was 6.12% (inactive). `NC(=O)C1(Nc2ccccc2Cl)CCCC1`: the inhibition was -0.756% (inactive). Regarding `COC(=O)C(C)Oc1ccc2c(c1)O/C(=C\c1cccc(Br)c1)C2=O` (centres undefined), the inhibition is -2.95% (inactive).

Turning to `O=[N+]([O-])c1ccccc1/C=N/n1c(COc2ccccc2)n[nH]c1=S`, the inhibition was -1.54% (inactive). `Oc1ccc(-c2[nH]ncc2-c2nc3ccccc3s2)c(O)c1`: the inhibition was 66.5% (active). In the case of `O=C(Nc1ccccc1)Oc1cccc2cccnc12` it was 7.72% (inactive).

Consider `CC(=O)C1C(c2ccc(Cl)cc2)NC(=O)NC1(O)C(F)(F)F` (centres undefined), for which the inhibition was 57.4% (active). Turning to `Cc1cc(C(=O)N/N=C/c2ccc(O)c([N+](=O)[O-])c2)c(C)n1-c1ccc(F)cc1`, the inhibition is -6.46% (inactive).

As for `N#Cc1cccc(CN2CCC(=O)N(CCO)CC2)c1`, the inhibition was 12.9% (inactive). `CCN(CC)S(=O)(=O)c1cccc(NC(=O)c2ccc(S(=O)(=O)N3CCCC3)cc2)c1`: the inhibition is 1.24% (inactive). As for `CCCCNC(=O)C(C)N(CCN(C)C)C(=O)CCCN1C(=O)NC(c2ccc(Cl)cc2)C(C(=O)OCc2ccccc2)=C1C` (centres undefined), the figure is 5.26% (inactive); as for `CC(C)Cn1cnc2c(SCc3ccc(Cl)cc3)nc(N)nc21`, 7.52% (inactive). For the compound `O=C(Cc1ccc(Cl)cc1)c1ccccc1`, the inhibition is -1.54% (inactive).

As for `Nc1nc(NCCCN2CCOCC2)nc(Nc2ccccc2)c1[N+](=O)[O-]`, the inhibition is 67.2% (active). In the case of `COc1ccc(Nc2ccc3ccccc3c2)cc1` it was -0.0929% (inactive).

Take `CCOC(=O)[C@H]1[C@H]2COc3ccc(Br)cc3[C@@H]2N2C(=O)CN(C)C(=O)[C@@]12C`: the inhibition is -7.39% (inactive).

With `CCCN(CC(=O)Nc1ccccc1C)C(=O)c1ccc(OCC(=O)N2CCOCC2)c(OCC)c1`, the inhibition is -7.61% (inactive). As to `C=C(C)Cn1c(N2CCN(CC)CC2)nc2c1c(=O)[nH]c(=O)n2C`, the inhibition was 55.9% (active). `O=C(c1cccc(S(=O)(=O)N2CCCCCC2)c1)N1CCN(Cc2ccccc2)CC1`: the inhibition is -0.662% (inactive). In the case of `COc1ccc2oc(C)c(NC(C)=O)c2c1` it was 1.53% (inactive); in that of `Cc1ccc(S(=O)(=O)n2oc(=O)c(C3CCCCC3)c2N)cc1`, -0.128% (inactive). In the case of `O=C(NCCC1=CCCCC1)c1ccc(-n2cncn2)cc1` it was 4.88% (inactive); in that of `NC(=S)c1ccc(C(N)=S)o1`, 61.8% (active). With `Cc1cc(NC(=O)C(C)SCC(=O)Nc2cccc(S(=O)(=O)N3CCCCCC3)c2)no1` (centres undefined), the inhibition is -1.84% (inactive). In the case of `COc1cccc2cc(-c3cc(=O)oc4cc(C)c(O)cc34)oc12` it was -4.38% (inactive); in that of `COc1ccc(OC)c(Cc2cnc3nc(N)nc(N)c3c2C)c1`, -1.98% (inactive); in that of `O=c1nc(NO)ccn1C1CCCO1` (centres undefined), -3% (inactive). `CCN1C(=NCCc2cccnc2)N[C@@H](c2ccccc2)[C@H](C(=O)OC)[C@H]1C`: the inhibition was -12.5% (inactive). Take `COc1ccc(C2NCCCC2c2ccccc2)cc1` (centres undefined): the inhibition was -2.56% (inactive).

For the compound `CC1CCN(C2=NC(=O)/C(=C/c3ccc(O)cc3)S2)CC1`, the inhibition was 22.4% (inactive).

Consider `CC1CN(c2nc(Nc3ccccc3)nc(N)c2[N+](=O)[O-])CC(C)O1` (centres undefined), for which the inhibition is 42% (inactive). As for `COc1cccc2c(O)cc(=O)n(C)c12`, the figure is 26.6% (inactive); as for `CCOCCCNC(=O)C(NC(=O)c1ccc(=O)[nH]c1)c1ccc(Cl)cc1` (centres undefined), 62.1% (active). As for `CCOC(=O)c1ccccc1OC(=O)Oc1ccccc1C(=O)OCC`, the figure is 4.02% (inactive); as for `O=C(Nc1cccc(Br)c1)C1CC(=O)N(C2CCCC2)C1` (centres undefined), -2.1% (inactive).

As to `COc1ccc(S(=O)(=O)N(C)C[C@H]2Oc3ccc(NS(=O)(=O)c4cccs4)cc3CC(=O)N([C@H](C)CO)C[C@H]2C)cc1`, the inhibition was 55.4% (active). As for `CN(CCc1ccccc1)C(=O)c1cccc(NC(=O)Cc2cccc(NC(=O)C3CCCN(C(=O)CCc4ccccc4)C3)c2)c1` (centres undefined), the figure is 0.419% (inactive).

Consider `CCOC(=O)COc1cc(O)c2c(=O)cc(-c3ccccc3)oc2c1`, for which the inhibition is -1.6% (inactive). As for `Cn1c(=O)[nH]c(=O)c2c1nc(N1CCN(C(c3ccccc3)c3ccccc3)CC1)n2CCO`, the inhibition is 1.27% (inactive). `O=[N+]([O-])c1ccc(NCCCN2CCOCC2)c(Cl)c1`: the inhibition is 0.781% (inactive).

Take `Cc1cccc(NC(=S)N2CCC(C(=O)c3ccc(F)cc3)CC2)c1`: the inhibition was 10.4% (inactive). Regarding `O=c1c2ccccc2ncn1CCc1ccncc1`, the inhibition was 7.95% (inactive).

For the compound `N#CCc1c[nH]c2ccc([N+](=O)[O-])cc12`, the inhibition is 20% (inactive). In the case of `COc1ccccc1N(CC(=O)Nc1c(C)n(C)n(-c2ccccc2)c1=O)S(=O)(=O)c1ccccc1` it was 8.43% (inactive). For the compound `CCOC(=O)Cn1c(=O)n(Cc2ccc(OC)cc2)c(=O)c2cccnc21`, the inhibition is 2.78% (inactive). As for `N=C1C(c2nc3ccccc3s2)=C(O)CN1NC(=O)c1ccc([N+](=O)[O-])cc1`, the inhibition was 46.9% (inactive).
